Assay results as given in the supplement of paper PMC11732987, “Enantioselective OTUD7B fragment discovery through chemoproteomics screening and high-throughput optimisation” (Communications Chemistry, 2025).

What was measured:
Assay in all cases: log2 ratio of Biotin-Ahx-Ub-VS probe labelling (fragment/DMSO); higher = less target engagement (more negative = stronger competition), active = hit call of the paper (q ≤ 0.05, log2 ratio ≤ -1)
Details in all cases: compound concentration: 200 uM; treatment time: 3 h
USP19 = biological target: T1, USP19 (UniProt O94966)
T1 sequence (whole entry): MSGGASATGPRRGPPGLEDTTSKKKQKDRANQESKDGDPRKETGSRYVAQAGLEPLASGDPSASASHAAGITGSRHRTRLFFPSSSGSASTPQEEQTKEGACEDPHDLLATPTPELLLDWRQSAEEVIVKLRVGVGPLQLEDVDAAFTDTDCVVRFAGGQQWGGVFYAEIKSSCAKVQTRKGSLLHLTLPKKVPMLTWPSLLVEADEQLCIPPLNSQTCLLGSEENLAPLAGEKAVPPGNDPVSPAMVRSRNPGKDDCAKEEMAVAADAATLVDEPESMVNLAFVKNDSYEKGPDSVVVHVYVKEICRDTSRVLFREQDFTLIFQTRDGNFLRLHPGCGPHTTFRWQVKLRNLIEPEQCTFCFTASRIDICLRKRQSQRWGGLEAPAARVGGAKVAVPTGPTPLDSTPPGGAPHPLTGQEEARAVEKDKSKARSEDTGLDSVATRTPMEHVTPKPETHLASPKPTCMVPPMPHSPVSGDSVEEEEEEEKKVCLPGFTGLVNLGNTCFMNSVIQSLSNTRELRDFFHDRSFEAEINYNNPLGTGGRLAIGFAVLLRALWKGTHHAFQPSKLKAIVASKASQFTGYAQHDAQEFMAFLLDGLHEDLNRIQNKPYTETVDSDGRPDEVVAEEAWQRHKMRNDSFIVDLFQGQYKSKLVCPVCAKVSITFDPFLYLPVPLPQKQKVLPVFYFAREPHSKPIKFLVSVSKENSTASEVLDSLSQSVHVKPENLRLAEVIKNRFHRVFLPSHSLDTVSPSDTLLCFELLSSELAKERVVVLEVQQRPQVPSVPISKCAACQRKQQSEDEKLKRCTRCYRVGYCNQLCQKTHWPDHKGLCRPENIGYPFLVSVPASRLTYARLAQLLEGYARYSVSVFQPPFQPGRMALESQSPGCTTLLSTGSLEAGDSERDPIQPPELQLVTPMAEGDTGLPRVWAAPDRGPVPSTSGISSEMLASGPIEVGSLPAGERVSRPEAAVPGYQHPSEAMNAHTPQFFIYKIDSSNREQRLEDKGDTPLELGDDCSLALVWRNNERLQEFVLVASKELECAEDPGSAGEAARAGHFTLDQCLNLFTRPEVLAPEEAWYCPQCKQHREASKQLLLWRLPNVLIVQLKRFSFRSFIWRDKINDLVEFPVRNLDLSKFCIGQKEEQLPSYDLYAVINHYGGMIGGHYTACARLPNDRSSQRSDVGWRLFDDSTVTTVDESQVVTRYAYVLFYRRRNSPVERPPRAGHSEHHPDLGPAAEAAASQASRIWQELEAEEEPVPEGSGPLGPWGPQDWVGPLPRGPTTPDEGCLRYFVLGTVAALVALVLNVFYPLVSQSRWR
Procedure, shortened: (§1)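 HEK293T lysate, 495 µg per sample in Tris/CHAPS/IGEPAL buffer with protease inhibitors, was treated in triplicate with fragment at 200 µM or vehicle for 3 h and then with Biotin-Ahx-Ub-VS at 0.5 µM final for 1 h. Labelled DUBs were NeutrAvidin-enriched, digested with LysC and trypsin, and run by diaPASEF LC-MS/MS. Spectronaut label-free quantities were global-median-normalised, and values are average log2 fragment/vehicle ratios by unpaired t-test on proteins with ≥2 unique peptides.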

USP22 = biological target: T2, USP22 (UniProt Q9UPT9)
T2 sequence (whole entry): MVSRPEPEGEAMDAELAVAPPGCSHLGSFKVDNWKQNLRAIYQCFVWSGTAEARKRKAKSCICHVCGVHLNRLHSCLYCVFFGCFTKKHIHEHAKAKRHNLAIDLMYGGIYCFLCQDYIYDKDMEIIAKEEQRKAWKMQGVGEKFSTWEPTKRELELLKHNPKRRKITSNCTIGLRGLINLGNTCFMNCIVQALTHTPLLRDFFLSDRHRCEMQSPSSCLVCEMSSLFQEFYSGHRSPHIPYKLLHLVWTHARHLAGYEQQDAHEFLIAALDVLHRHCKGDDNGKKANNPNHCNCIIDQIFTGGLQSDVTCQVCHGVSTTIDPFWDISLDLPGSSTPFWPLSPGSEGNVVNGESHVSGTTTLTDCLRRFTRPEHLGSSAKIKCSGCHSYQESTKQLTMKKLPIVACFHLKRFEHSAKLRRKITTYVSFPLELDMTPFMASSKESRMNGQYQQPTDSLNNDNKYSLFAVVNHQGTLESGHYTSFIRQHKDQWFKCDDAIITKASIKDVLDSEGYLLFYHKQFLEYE
Procedure, shortened: as §1

USP24 = USP24 (UniProt Q9UPU5)
Procedure, shortened: as §1

USP25 = biological target: T3, USP25 (UniProt Q9UHP3)
T3 sequence (whole entry): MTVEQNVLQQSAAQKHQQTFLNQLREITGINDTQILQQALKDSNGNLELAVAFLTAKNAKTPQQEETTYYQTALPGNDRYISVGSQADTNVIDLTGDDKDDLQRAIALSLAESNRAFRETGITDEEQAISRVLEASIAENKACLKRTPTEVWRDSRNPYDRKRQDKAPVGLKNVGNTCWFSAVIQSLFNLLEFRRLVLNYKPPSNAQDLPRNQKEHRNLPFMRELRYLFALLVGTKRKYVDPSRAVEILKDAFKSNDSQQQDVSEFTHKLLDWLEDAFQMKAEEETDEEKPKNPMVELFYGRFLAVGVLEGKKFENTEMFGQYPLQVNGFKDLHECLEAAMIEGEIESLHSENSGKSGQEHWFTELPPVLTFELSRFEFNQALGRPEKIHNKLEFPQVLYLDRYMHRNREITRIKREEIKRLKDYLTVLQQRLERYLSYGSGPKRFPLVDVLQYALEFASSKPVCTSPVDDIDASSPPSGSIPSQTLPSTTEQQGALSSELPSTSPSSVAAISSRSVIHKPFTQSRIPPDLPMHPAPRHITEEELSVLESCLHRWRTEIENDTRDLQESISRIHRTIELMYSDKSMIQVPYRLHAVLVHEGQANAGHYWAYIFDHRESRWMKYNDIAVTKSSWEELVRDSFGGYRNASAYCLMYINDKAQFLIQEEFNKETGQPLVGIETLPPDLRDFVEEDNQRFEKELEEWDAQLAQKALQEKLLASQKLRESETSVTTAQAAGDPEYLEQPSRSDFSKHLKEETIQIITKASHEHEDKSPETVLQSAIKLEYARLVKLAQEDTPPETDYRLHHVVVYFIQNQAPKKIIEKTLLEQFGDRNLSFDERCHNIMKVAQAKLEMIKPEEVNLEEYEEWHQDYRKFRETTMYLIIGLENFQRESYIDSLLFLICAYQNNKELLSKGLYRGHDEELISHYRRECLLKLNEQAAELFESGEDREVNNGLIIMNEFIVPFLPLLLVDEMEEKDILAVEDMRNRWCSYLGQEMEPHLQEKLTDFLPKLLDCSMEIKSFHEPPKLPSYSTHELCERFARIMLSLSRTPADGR
Procedure, shortened: as §1

USP28 = biological target: T4, USP28 (UniProt Q96RU2)
T4 sequence (whole entry): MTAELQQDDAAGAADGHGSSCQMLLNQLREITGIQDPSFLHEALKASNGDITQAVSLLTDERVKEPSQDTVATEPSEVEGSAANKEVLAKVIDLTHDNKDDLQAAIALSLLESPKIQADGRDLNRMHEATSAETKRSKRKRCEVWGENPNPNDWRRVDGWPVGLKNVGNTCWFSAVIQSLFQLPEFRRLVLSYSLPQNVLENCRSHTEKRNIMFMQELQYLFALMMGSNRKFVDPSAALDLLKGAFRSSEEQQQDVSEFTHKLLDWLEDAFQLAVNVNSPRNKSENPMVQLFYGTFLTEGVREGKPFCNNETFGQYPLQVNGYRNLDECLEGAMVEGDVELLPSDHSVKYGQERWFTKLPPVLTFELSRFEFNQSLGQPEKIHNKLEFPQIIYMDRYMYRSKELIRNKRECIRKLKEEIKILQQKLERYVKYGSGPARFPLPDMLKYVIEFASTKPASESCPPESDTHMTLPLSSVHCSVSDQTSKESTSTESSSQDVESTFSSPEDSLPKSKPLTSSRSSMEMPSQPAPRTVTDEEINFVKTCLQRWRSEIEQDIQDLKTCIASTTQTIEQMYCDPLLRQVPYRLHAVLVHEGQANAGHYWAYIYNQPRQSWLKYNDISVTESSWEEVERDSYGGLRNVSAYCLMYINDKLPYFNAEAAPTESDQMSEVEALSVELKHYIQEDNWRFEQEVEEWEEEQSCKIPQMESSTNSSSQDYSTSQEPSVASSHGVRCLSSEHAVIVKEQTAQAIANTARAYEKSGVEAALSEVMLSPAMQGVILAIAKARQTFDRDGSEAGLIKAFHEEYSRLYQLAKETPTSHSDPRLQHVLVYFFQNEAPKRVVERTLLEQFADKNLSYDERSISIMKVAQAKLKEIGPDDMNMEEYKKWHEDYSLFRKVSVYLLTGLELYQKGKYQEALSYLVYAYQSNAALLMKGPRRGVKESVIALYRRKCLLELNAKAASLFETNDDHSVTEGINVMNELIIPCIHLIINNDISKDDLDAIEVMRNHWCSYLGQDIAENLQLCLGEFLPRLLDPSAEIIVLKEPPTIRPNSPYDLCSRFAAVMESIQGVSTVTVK
Procedure, shortened: as §1

Measured: log2 ratio of Biotin-Ahx-Ub-VS probe labelling

Sequence of USP24 (Q9UPU5 whole entry): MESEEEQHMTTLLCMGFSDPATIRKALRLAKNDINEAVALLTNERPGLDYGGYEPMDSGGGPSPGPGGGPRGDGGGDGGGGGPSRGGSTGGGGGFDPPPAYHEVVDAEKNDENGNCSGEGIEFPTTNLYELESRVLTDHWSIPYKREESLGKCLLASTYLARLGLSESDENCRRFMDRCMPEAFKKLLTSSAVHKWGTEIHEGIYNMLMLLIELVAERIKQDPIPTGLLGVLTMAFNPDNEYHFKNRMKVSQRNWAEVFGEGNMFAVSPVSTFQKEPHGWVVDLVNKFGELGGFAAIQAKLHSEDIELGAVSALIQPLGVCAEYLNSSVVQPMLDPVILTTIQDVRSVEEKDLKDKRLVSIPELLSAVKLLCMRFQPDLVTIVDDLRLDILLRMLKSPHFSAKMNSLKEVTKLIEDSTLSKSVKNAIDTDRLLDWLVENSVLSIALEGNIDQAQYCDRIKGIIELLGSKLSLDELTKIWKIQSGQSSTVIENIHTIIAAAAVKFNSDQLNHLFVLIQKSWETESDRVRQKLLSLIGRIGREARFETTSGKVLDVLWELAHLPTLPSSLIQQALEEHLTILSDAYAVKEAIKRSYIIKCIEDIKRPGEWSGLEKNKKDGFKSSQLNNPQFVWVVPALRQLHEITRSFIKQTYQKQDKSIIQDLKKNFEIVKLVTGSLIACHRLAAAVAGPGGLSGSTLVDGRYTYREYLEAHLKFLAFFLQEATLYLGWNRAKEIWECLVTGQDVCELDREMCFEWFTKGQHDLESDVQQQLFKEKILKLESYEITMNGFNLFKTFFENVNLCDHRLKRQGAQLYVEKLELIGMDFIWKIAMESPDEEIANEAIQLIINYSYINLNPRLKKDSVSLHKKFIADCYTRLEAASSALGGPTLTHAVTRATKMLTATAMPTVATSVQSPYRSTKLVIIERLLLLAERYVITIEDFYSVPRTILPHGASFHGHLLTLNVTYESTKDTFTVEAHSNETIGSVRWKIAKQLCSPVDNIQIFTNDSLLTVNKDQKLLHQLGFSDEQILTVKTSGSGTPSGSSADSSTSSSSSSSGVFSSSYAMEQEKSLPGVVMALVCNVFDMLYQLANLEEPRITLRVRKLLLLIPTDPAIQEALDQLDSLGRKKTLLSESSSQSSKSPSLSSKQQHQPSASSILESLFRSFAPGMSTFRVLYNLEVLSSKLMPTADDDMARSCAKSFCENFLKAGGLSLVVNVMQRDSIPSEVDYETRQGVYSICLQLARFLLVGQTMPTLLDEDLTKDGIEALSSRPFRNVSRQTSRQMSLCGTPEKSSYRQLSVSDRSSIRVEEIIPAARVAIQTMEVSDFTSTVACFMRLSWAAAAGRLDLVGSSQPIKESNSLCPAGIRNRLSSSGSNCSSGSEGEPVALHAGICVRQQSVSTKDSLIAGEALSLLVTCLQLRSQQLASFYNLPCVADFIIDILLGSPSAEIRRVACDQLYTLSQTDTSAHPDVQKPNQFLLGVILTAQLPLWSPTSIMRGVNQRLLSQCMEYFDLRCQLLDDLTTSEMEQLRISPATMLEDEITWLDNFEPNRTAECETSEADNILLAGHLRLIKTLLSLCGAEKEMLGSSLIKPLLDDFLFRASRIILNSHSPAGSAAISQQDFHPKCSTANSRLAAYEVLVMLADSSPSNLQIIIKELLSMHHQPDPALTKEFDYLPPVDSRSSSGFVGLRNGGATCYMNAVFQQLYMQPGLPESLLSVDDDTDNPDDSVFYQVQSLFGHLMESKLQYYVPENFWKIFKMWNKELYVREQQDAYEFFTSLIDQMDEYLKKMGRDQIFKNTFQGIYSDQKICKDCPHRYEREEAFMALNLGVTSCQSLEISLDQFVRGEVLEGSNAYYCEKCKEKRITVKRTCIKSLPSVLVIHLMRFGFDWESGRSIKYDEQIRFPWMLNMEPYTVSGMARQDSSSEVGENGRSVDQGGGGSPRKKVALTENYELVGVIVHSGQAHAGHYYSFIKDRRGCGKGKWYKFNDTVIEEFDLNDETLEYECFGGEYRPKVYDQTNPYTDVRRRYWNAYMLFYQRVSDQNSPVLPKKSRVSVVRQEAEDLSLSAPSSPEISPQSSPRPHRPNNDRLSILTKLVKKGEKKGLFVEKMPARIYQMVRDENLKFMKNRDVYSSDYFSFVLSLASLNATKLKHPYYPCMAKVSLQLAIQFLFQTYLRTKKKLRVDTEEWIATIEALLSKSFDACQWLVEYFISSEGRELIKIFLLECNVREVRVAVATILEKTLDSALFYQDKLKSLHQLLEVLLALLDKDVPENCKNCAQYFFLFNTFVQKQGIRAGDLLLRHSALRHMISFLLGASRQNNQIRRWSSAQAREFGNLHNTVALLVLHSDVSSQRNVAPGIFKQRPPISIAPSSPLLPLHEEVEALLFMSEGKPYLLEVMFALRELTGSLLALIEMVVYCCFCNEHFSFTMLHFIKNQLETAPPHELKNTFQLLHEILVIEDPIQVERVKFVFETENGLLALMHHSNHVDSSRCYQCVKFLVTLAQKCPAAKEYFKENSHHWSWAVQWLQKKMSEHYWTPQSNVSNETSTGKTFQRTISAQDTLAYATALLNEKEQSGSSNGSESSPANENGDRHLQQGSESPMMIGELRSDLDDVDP

C#Cc1cccc(NC(=O)CCl)c1
inactive: USP19 -0.38 | USP22 -0.379 | USP24 -0.837 | USP25 -0.804 | USP28 -0.906
